{
  "source": "PubChem BioAssay (Tox21)",
  "note": "“And” between values parts separate entries of the source, which are not always exact repeats. Equal entries are not always repeated. Inconclusive results are not listed. More than one record can exist for a structure, and the calls need not agree. The source made the active and inactive calls. The call rests on the fitted dose curve; in most records, active means well fitted inhibition curve with a large enough effect in the repeat runs; inconclusive means weak or mixed curves; inactive means no such curve, though single readings can be large or run the other way. On the % scale 0 is the no-effect control and ±100 the full control effect; potency means the concentration at half of the fitted maximal effect.",
  "data": [
    {"target": "Cytochrome P450 2C19 (Homo sapiens) (UniProt P33261)", "sequence (P33261 whole entry, looked up)": "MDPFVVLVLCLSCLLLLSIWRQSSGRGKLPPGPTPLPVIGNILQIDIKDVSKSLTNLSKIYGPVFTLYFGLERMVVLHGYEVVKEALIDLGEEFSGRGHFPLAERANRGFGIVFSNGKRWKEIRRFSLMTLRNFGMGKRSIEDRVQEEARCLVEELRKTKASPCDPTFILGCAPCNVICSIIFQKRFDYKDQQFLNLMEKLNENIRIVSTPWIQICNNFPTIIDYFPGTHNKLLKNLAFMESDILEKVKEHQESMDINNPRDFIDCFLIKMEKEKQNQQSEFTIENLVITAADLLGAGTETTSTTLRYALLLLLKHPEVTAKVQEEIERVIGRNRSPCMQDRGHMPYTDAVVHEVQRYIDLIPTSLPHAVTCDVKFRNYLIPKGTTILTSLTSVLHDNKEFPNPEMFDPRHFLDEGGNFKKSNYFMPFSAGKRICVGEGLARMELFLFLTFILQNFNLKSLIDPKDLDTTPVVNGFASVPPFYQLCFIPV", "experiment": "Cytochrome P450 Family 2 Subfamily C Member 19 (CYP2C19) small molecule antagonists: luciferase reporter qHTS assay (AID 1671197); further: nearly all actives have a fitted effect of over 65% in size", "conditions": "P450-Glo CYP2C19 enzyme, luciferin luminescence, 1 h; series mostly up to 115 µM; activity change, negative = inhibition: at the top concentration", "source_text": "National Center for Advancing Translational Sciences [NCATS]\nU.S. Environmental Protection Agency [EPA]\nNational Institutes of Environmental Health Sciences [NIEHS]\nNational Toxicology Program [NTP]\nU.S. Food and Drug Administration [FDA]\nCytochrome P450 (CYP) enzymes are membrane-bound hemeproteins that play a key role in metabolism of drugs and xenobiotics. Evaluation of the effect of chemicals on CYP isozymes is useful to minimize the adverse drug reactions and toxicities in drug development process. Tox21 chemicals were tested for their effect on CYP enzyme activities by using P450-Glo (TM) screening systems (Promega Corporation, Madison, WI). These systems provide a luminescent method containing proluciferin substrates and are converted to luciferin products by CYP isozymes. The luciferin products formed are detected with a luciferin detection reagent, and the amount of light produced is proportional to CYP activity. P450-Glo (TM) CYP2C19 screening system (Catalog. No. V9880) was used to detect the compounds that interfere in CYP2C19 activity. The positive control compound used for CYP2C19 assay is ketoconazole (Sigma-Aldrich, St. Louis, MO).\nTox21 Assay Protocol Summary:\nTwo ul of enzyme-substrate mix was dispensed into medium binding white/solid 1536-well plates (Greiner Bio-One North America Inc., Monroe, NC) using a BioRaptr Flying Reagent Dispenser (FRD, Beckman Coulter, Brea, CA). Compounds dissolved in DMSO and positive control (ketoconazole) were transferred to the assay plates at 23 nl using a Pintool station (Wako, San Diego, CA). The assay plates were incubated at room temperature for 10 min. Then 2 ul of NADPH regeneration solution was added to each well of the assay plates using an FRD and incubated at 37C for 1 h. The reaction was stopped by adding 4 ul of detection reagent using an FRD and after 20 min incubation at room temperature the luminescence signal was measured using a ViewLux plate reader (Perkin Elmer, Shelton, CT). Data were expressed as relative luminescence units.", "values": [
      {"compound": "O=c1[nH]c2cc(Cl)ccc2n1C1CCNCC1", "activity change, negative = inhibition": "4.33% [at 52.9 µM] (inactive)"},
      {"compound": "CCC[CH2][Sn]([CH2]CCC)([CH2]CCC)[O][Sn]([CH2]CCC)([CH2]CCC)[CH2]CCC", "Potency": "0.981 µM (active)"},
      {"compound": "O=C(N[C@H]1N=C(c2ccccc2F)c2cccc3c2N(CC3)C1=O)c1cc2ccccc2[nH]1", "activity change, negative = inhibition": "5.48% [at 52.9 µM] (inactive)"},
      {"compound": "Cc1c([N+](=O)[O-])cc2c(c1[N+](=O)[O-])C(C)(C)CC2(C)C", "activity change, negative = inhibition": "-13.6% (inactive)"},
      {"compound": "C=C(C)C(=O)[O][Sn]([CH2]CCC)([CH2]CCC)[CH2]CCC", "Potency": "0.71 µM (active)"},
      {"compound": "COP(=O)(OC)Oc1ccc([N+](=O)[O-])cc1", "Potency": "20 µM (active)"},
      {"compound": "Clc1c(Cl)c(Cl)c(Cl)c(Cl)c1Cl", "activity change, negative = inhibition": "17.2% [at 10.5 µM] (inactive)"},
      {"compound": "COC(=O)N(OC)c1ccccc1COc1ccn(-c2ccc(Cl)cc2)n1", "Potency": "0.283 µM (active)"},
      {"compound": "CCO/N=C(\\CC)C1=C(O)CC(c2c(C)cc(C)cc2C)CC1=O", "note": "(stereo not given)", "Potency": "5.03 µM (active)"},
      {"compound": "CCc1cccc(C)c1N(C(=O)CCl)[C@@H](C)COC", "Potency": "5.64 µM (active)"},
      {"compound": "CC[C@H](C)[C@H]1O[C@]2(C=C[C@@H]1C)C[C@@H]1C[C@@H](C/C=C(\\C)[C@@H](O[C@H]3C[C@H](OC)[C@@H](O[C@H]4C[C@H](OC)[C@@H](NC)[C@H](C)O4)[C@H](C)O3)[C@@H](C)/C=C/C=C3\\CO[C@@H]4[C@H](O)C(C)=C[C@@H](C(=O)O1)[C@]34O)O2", "Potency": "35.6 µM (active)"},
      {"compound": "CC(Cc1ccccc1)N(C)Cc1ccco1", "note": "(stereo not given)", "Potency": "7.76 µM (active)"},
      {"compound": "CC(C)Br", "Potency": "35.7 µM (active)"},
      {"compound": "CCCN", "activity change, negative = inhibition": "-15.1% (inactive)"},
      {"compound": "C#CCC1=C(C)C(OC(=O)C2C(C=C(C)C)C2(C)C)CC1=O", "note": "(stereo not given)", "Potency": "4.99 µM (active)"},
      {"compound": "CCCCC(CC)COC(=O)c1ccccc1C(=O)OCC(CC)CCCC", "note": "(stereo not given)", "Potency": "14.2 µM (active)"},
      {"compound": "[O-][Cl+3]([O-])([O-])O", "activity change, negative = inhibition": "1.86% (inactive)"},
      {"compound": "O=S1OCC2C(CO1)C1(Cl)C(Cl)=C(Cl)C2(Cl)C1(Cl)Cl", "note": "(stereo not given)", "Potency": "3.18 µM (active) and 3.56 µM (active)"},
      {"compound": "COc1c2c(cc3c1OCO3)CCN(C)C2", "activity change, negative = inhibition": "15.1% [at 52.9 µM] (inactive)"},
      {"compound": "ClC1=C(Cl)[C@]2(Cl)[C@H]3[C@H]([C@@H]4C=C[C@H]3C4)[C@@]1(Cl)C2(Cl)Cl", "Potency": "inactive and 35.6 µM (active)"},
      {"compound": "C#CCO", "activity change, negative = inhibition": "-13.9% (inactive)"},
      {"compound": "CC[C@]1(O)CC[C@H]2[C@@H]3CCC4=CCCC[C@@H]4[C@H]3CC[C@@]21C", "Potency": "12.3 µM (active)"},
      {"compound": "CN(C)CCc1c[nH]c2ccccc12", "activity change, negative = inhibition": "19.7% (inactive)"},
      {"compound": "Cc1ccc(C)c2ccccc12", "activity change, negative = inhibition": "-18.4% (inactive)"},
      {"compound": "c1cc[n+]2c(c1)-c1cccc[n+]1CC2", "Potency": "9.77 µM (active)"},
      {"compound": "C[C@]12Cc3cn[nH]c3C[C@@H]1CC[C@@H]1[C@@H]2CC[C@@]2(C)[C@H]1CC[C@]2(C)O", "Potency": "0.776 µM (active)"},
      {"compound": "CCCCCCC[CH2][Sn]([Cl])([Cl])[CH2]CCCCCCC", "activity change, negative = inhibition": "-7.69% (inactive)"},
      {"compound": "Cc1ccc([N+](=O)[O-])[c]2c1[O][Hg]2", "Potency": "2.19 µM (active)"},
      {"compound": "CC(C)C(Br)C(=O)NC(N)=O", "note": "(stereo not given)", "activity change, negative = inhibition": "22% [at 52.9 µM] (inactive)"},
      {"compound": "O=[N+]([O-])c1ccc(Cl)c(Cl)c1Cl", "Potency": "55.6 µM (active)"},
      {"compound": "COP(=O)(OC)O/C(=C\\Cl)c1cc(Cl)c(Cl)cc1Cl", "Potency": "5.03 µM (active)"},
      {"compound": "C[C@H]1[C@H](c2ccc(Cl)cc2)SC(=O)N1C(=O)NC1CCCCC1", "Potency": "5.03 µM (active)"},
      {"compound": "CSSC", "Potency": "80.6 µM (active)"},
      {"compound": "Nc1ccc(Cl)cc1C(=O)c1ccccc1F", "Potency": "11 µM (active)"},
      {"compound": "c1ccc2nc(N3CCNCC3)ccc2c1", "activity change, negative = inhibition": "13.3% [at 52.9 µM] (inactive)"},
      {"compound": "CC(C)N(C(=O)SC/C(Cl)=C/Cl)C(C)C", "Potency": "3.19 µM (active)"},
      {"compound": "O=c1[nH]c(Cl)c(Cl)cc1Cl", "activity change, negative = inhibition": "-0.864% (inactive)"},
      {"compound": "CNC(=O)CSP(=O)(OC)OC", "activity change, negative = inhibition": "30.4% (inactive)"},
      {"compound": "O=Cc1ccccc1", "activity change, negative = inhibition": "-14.5% (inactive)"},
      {"compound": "CC(C)=CC1C(C(=O)OC(C#N)c2cccc(Oc3ccccc3)c2)C1(C)C", "note": "(stereo not given)", "Potency": "31.7 µM (active)"}
    ]}
  ]
}
